PGK inhibitor = inhibitors of T. brucei phosphoglycerate kinase | PGK/GAPDH coupled, Kinase-Glo luminescence, 60 min | P07378 | 380,000 compounds, 0.043% hits | AID 602233 | Potency, µM (titrated, usually from 57.5 µM), inactives show at the top dose activity change, negative = inhibition, most hits filed as inhibitors; also: potency is read from the fitted curve at half-maximal effect; nearly all actives have a fitted effect of over 60% in size
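Luminescent ATP detection (Kinase-Glo Plus) follows a 60-minute room-temperature incubation, with wells lacking PGK as controls. Buffer: 100 mM TEA (pH 7.6), 5 mM MgCl2, 0.01% Tween-20. Coupling enzyme GAPDH (100 nM final) supplies unstable 1,3-BPG in-well.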
RGS4 inh = inhibitors of human regulator of G protein signaling 4; 390,000 compounds, 0.039% hits; P49798; Transcreener GDP fluorescence polarization, RGS4-accelerated GTP hydrolysis; Potency, µM (top dose mostly 114 µM), for the others: at the top dose activity change, negative = inhibition, hits mostly inhibitors; also: potency is read from the fitted curve at half-maximal effect; nearly all actives have a fitted effect of over 75% in size
Target sequence (P49798 whole entry, looked up): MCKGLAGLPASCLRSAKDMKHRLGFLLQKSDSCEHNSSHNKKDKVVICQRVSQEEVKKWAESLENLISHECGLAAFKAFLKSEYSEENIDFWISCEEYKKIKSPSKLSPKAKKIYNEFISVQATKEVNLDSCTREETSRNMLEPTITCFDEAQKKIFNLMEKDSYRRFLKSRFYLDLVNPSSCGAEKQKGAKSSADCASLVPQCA
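MLSMR compounds (23 nl, pin-transferred) preincubated 10 min at room temperature with a 500nM (2x) first reagent, then RGS4 at 900nM (2x) plus Transcreener GDP mix added; fluorescence polarization (620/688 nm) read before and after 90 min at 30 °C.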
Pin1 inhibitor = human Pin1 inhibition | Potency, µM (doses to about 115 µM), without a hit: at the top dose activity, negative = inhibition, most hits filed as inhibitors | 390,000 compounds, 0.009% hits | Pin1 FP peptide displacement, HiFluor488, 10 min | Q13526; active = well fitted inhibition curve with a large enough effect in the polarisation, with a control signal flat, not every such curve was filed as active; inconclusive = small, poorly fitted or top-dose-only effect, or effect the other way, or a change in a side signal; inactive = no such curve, though single readings can be large or run the other way; the % refers to the polarisation; also: potency is read from the fitted curve at half-maximal effect
Target sequence (Q13526 whole entry, looked up): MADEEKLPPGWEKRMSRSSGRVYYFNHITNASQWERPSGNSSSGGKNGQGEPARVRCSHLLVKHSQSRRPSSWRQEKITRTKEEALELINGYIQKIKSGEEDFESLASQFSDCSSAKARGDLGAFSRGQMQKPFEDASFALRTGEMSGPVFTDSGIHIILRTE
KCNH2 WT inh = blocks the wildtype human KCNH2 potassium channel. activity change, % at 1.84 µM. Q12809. U2OS, BacMam KCNH2, thallium flux FluxOr; stronger effect = lower value. 340,000 compounds, 0.37% hits. AID 720551;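 active = maximum activity change below -70%; inconclusive = maximum activity change between -70% and -50%; inactive = maximum activity change above -50%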
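U2OS cells transduced with wild-type KCNH2 virus are loaded with FluxOr dye for 45 min, and thallium flux is measured in kinetic reads before and after stimulation buffer. Rate constants are normalized to DMSO controls.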
KCNH2 3.1 inh = blocks the human KCNH2 3.1 channel isoform. U2OS KCNH2 3.1, thallium flux FluxOr; stronger effect = lower value. activity change, % (tested at about 1.8 µM). 340,000 compounds, 0.95% hits. AID 720553;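 active = maximum activity change below -70%; inconclusive = maximum activity change from -70% to -50%; inactive = maximum activity change above -50%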;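 also: thallium influx rate constant from kinetic fluorescence after stimulation buffer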
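Thallium flux via FluxOr fluorescence (Red40 quencher, 45 min loading) in U2OS cells virally expressing the KCNH2 3.1 isoform (1.77 x 10^8 /mL virus, overnight at 37 C). Rate constants from 2-min kinetic reads post-stimulation, normalised to positive and negative controls.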
GCN5L2 inh = inhibitors of human GCN5L2 histone acetyltransferase | Q92830 | GCN5L2 HAT assay, ThioGlo1 CoA-SH fluorescence | Potency, µM (series often up to 58.9 µM), for inactives: at the highest dose activity change, negative = inhibition, most hits filed as inhibitors | 390,000 compounds, 0.21% hits; also: potency is read from the fitted curve at half-maximal effect
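GCN5L2 (20 nM) in 50mM HEPES pH 7.5, 0.1mM EDTA, 0.01% Tween-20 preincubated 15 min with compounds at room temperature. Reaction started with H3(1-25) 75uM, acetyl-CoA 70uM, ThioGlo1 50uM; CoA-thiol fluorescence (Ex340/Em540) read at 0 and 20 min.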
* = called active by the depositor; i = inactive; ? = inconclusive; · = no result shown; [ ] = dose if it differs, or a comment. This is a sample that favours compounds with a hit; in the whole collection about 1.2% have one here. Unless noted, calls follow the shape of the dose curve; as a rule, active = well fitted curve in the direction sought with a large enough effect; inconclusive = small, poorly fitted or top-dose-only effect, or another doubt; inactive = no such curve, though single readings can be large; an effect the other way counts as inactive or inconclusive. % is scaled to controls: 0 for no effect and ±100 for the full control effect.

SMILES	PGK inhibitor	RGS4 inh	Pin1 inhibitor	KCNH2 WT inh	KCNH2 3.1 inh	GCN5L2 inh
Cn1c(SCC(=O)O)nnc1-c1ccc(NC(=O)c2ccc(Cl)c(Cl)c2)cc1	-8%	-6%	-5%	-127*	-16	0%
Cc1ccc(C)c(N(C(=O)CNC(=O)c2ccco2)C(C(=O)NCC2CCCO2)c2ccccc2)c1 (configuration not stated)	3%	20%	-1%	-5	-75*	1%
O=C(O)c1ccccc1N=Nc1c(O)[nH]c2ccc([N+](=O)[O-])cc12	-12%	-6%	-7%	-3	-127*	0%
COc1ccc(NS(=O)(=O)c2ccccc2)cc1NS(=O)(=O)c1ccccc1	·	·	-9%	·	·	·
CCCc1cnc(NCCNCC(O)COc2ccc(Cl)c(Cl)c2)nc1 (configuration not stated)	-4%	13%	7%	22	-98*	-10%
CC(C)(C)OC(=O)[C@H](Cc1ccccc1)NC(=O)c1nc[nH]c1C(=O)NCc1ccccc1	-2%	6%	1%	0	-107*	-3%
COc1ccc(C(=O)N2CCC3(CC2)CN(Cc2ccc(C#N)cc2)C3)cc1	·	·	·	·	·	-10%
O=C(Nc1cccc(Cl)c1Cl)c1cc(S(=O)(=O)N2CCC3(CC2)OCCO3)ccc1F	-10%	8%	13%	·	·	-8%
COc1ccc(NC(=O)c2coc3ccccc23)cc1OC	i	-16%	-1%	-341*	-5	1%
COc1ccc(/C=C2\OC(=S)N(C)C2=O)cc1	-3%	16%	0%	-13	2	-6%
COc1ccccc1C1CCN(Cc2ccc(C)cc2)CC1	i	-24%	-8%	39	-84*	1%
Cc1onc(-c2c(F)cccc2Cl)c1C(=O)NNC(=O)C1CCN(Cc2ccccc2)CC1	4%	-12%	2%	22	-102*	-4%
CCOC(=O)CCc1cc(F)c(S(=O)(=O)N2CCN(S(=O)(=O)c3ccc4c(c3)OCCO4)CC2)cc1F	·	·	2%	·	·	·
COc1cc(C)c(/C=C/C(C)=C/C=C/C(C)=C/C(=O)O)c(C)c1C	-11%	-8%	·	-3	-12	25µM*
O=C(c1ccccc1F)N1c2nc(-c3ccco3)nn2C2(CCCCC2)[C@@H]2CCCC[C@@H]21	i	-38%	30%	·	·	-17%
COc1ccccc1NC(=O)COC(=O)C1C2CC3OC(=O)C1C3C2 (configuration not stated)	-12%	9%	5%	7	-6	-2%
COc1ccc(-c2nc(C#N)c(NCCCN3CCOCC3)o2)cc1	-1%	19%	6%	-24	8	1%
CCOc1ccc(CCNCc2c(C(=O)O)c(C)n(Cc3ccccc3F)c2C)cc1	i	-17%	-2%	·	·	3%
CCOC(=O)/C(=C\c1ccc(OC(F)F)cc1)C1=Nn2c(nnc2-c2ccc(Cl)cc2)SC1	-1%	-25%	34%	-78*	-70*	-12%
CCOc1cc(S(=O)(=O)N2CCN(S(=O)(=O)CC)CC2)c(OCC)cc1-n1cnnn1	-6%	4%	2%	-2	-15	-2%
O=C(c1sc2cc([N+](=O)[O-])ccc2c1Cl)N1CCOCC1	-12%	-8%[11.4 µM]	-4%	-97*	40	-4%
Cc1ccc2nc(-c3cccnc3)oc2c1	3%	35%[11.4 µM]	4%	-221*	-180*	?
Cc1ccnc(NC(=O)Cc2ccc([N+](=O)[O-])cc2)c1	-7%	-14%	-2%	-1	-12	-2%
CCN1C(=O)[C@H]2[C@@H](c3ccc(-c4ccc5c(c4)OCO5)c(OC)c3)N[C@@](Cc3ccccc3)(C(=O)OC)[C@H]2C1=O	0%	-1%	-9%	6	-111*	-14%
CC(=O)OCC(NC(=O)C(COCc1ccccc1)NC(=O)OC(C)(C)C)C1OC(n2cc(C)c(=O)[nH]c2=O)C(OC(C)=O)C1OC(C)=O (configuration not stated)	·	-20%	2%	·	·	·
SMILES	PGK inhibitor	RGS4 inh	Pin1 inhibitor	KCNH2 WT inh	KCNH2 3.1 inh	GCN5L2 inh
N=c1c(C(=O)NC2CCCCC2)cc2c(=O)n3ccccc3nc2n1Cc1ccccc1	i	-1%[56.9 µM]	-3%	-7	-14	-2%
Cc1ccc(NC(=O)/C=C/c2ccco2)cc1F	-11%	-10%	-2%	·	·	-13%
CCOc1ccc(C2C(C(N)=O)=C(C)Nc3nc(SCc4ccccc4)nn32)cc1 (configuration not stated)	7%	26%	-2%	·	·	-10%
COc1ccccc1CN1CC2(CCN(C(=O)c3cnccn3)CC2)C1	·	·	·	·	·	10%
COC(=O)C(CC(C)C)NC(=O)c1ccc([N+](=O)[O-])cc1 (configuration not stated)	4%	12%	-8%	-22	-11	38%
O=C(CCC1CCCCC1)NCCN1C2=NC[C@@H](Cc3ccccc3)N2C[C@H]1Cc1ccc(O)cc1	-2%	-18%	-7%	-116*	-99*	-4%
CN(C)[C@@H]1C(=O)C(C(=O)NCN2CCCC2)=C(O)[C@@]2(O)C(=O)C3=C(O)c4c(O)cccc4[C@@](C)(O)C3CC12 (some centres not stated)	·	·	·	·	·	6.3µM*
Cc1cc(NC(=O)/C=C/c2ccco2)ccc1NC(=O)c1ccccc1	i	4%	-1%	-12	3	3.2µM*
Cc1ccc(Nc2cc(C)nc(-c3ccccc3)n2)cc1	2%	4%	0%	22	-77*	-1%
CCCC(=O)NC(c1ccccc1)c1ccc2cccnc2c1O (configuration not stated)	i	-24%[56.9 µM]	-4%	-262*	-4	2%
COc1ccc(OCCN2CCN(C(=O)c3ccc(OC(F)F)c(OC)c3)CC2)cc1	-2%	5%	0%	26	-76*	-3%
COc1ccc(-c2nc3cnc(Nc4cccc(OC)c4)nc3n(C[C@H]3CCCO3)c2=O)cc1	·	·	·	·	·	-9%
Fc1c(CSC(=S)N2CCOCC2)cccc1CSC(=S)N1CCOCC1	-3%	17%	11%	-152*	-196*	-2%
CCOC(=O)C1(CCOc2ccccc2)CCN(Cc2cc(OC)c3c(c2)OCO3)CC1	-6%	3%	4%	-32	-71*	2%
Cc1cccc(C(=O)OC(C)C(=O)Nc2ccc(S(=O)(=O)N3CCCC3)cc2)c1O (configuration not stated)	i	?	12%	6	-7	-13%
O=C(NCCCn1ccnc1)c1cc(S(=O)(=O)N2CCOCC2)c(Cl)cc1Cl	12%	23%	-5%	-4	5	-2%
COc1cc(OC)cc(C(=O)Nc2cccc(NC(=O)c3ccccc3)c2)c1	-7%	-9%	9%	1	-4	1%
